The values below come from PubChem BioAssay (EPA / NIEHS).

Active and inactive are the calls of the source. Rule for the calls: active = hit-call score of the fitted dose curve at least 0.9, where 1 is the maximum; inactive = score below 0.9.

A word on the AC50: it is the concentration at which the activity in the assay is half-maximal.

The nature of the assay: CCTE_Padilla_ZF_Score.Craniofacial: CCTE's 144 Hour Post-fertilization zebrafish Assay Score for Craniofacial Malformation, Padilla Lab (AID 2284405). The procedure: CCTE_Padilla_ZF_Phenotype_Score is a whole embryo, multiplexed assay using zebrafish ova exposed for 144 hours post fertilization on a 96-well plate.CCTE_Padilla_ZF_Score.Craniofacial is one of one assay component(s) measured or calculated from the CCTE_Padilla_ZF_Phenotype_Score assay. It is designed to make measurements of zebrafish development as detected with brightfield microscopy of developing zebrafish embryos.Data from the assay component CCTE_Padilla_ZF_Score.Craniofacial was analyzed into 1 assay endpoints. This assay endpoint, CCTE_Padilla_ZF_Score.Craniofacial, was analyzed in the positive analysis fitting direction relative to DMSO as the negative control and baseline of activity. Using a type of viability reporter, gain-of-signal activity can be used to understand changes in developmentals as they relate to the whole embryo. To generalize the intended target to other relatable targets, this assay endpoint is annotated to the zebrafish development intended target family, where the subfamily is craniofacial morphogenesis.
Zebrafish husbandry: Wild type adult zebrafish (Danio rerio; undefined outbred stock obtained from Aquatic Research Organisms, Hampton, NH, 03842) were housed in an AAALAC-approved animal facility at 28C with a 14:10 h light: dark cycle (lights on at 08:30 h). Adult fish (2-3 females per male; density = 15-20 adults per tank) were kept in one of several 9-liter (L) flow-through colony tanks (Aquaneering Inc., San Diego, CA). All adults in a colony tank were placed in a 2 L (static) breeding tank (Aquatic Habitats, Apopka, FL) one hour prior to light onset. Typically, adults from two to three colony tanks were mated on the same day. Two hours after light onset the adults were returned to the colony tank. All embryos were gathered from each breeder tank, pooled, and placed in a 28C water bath for 2 h, followed by two washes with 0.06% bleach (v/v) in 10% Hanks' Balanced Salt Solution (13.7 mM NaCl 0.54 mM KCl, 25 uM Na2HPO4, 130 uM CaCl2 100 um MgSO4 and 420 um NaHCO3,), hereafter referred to as Hanks' solution, for 5 min in order to remove any residual bacteria or fungi. Immediately following washing, the embryos were examined, and healthy embryos were separated from dead or unfertilized eggs and moved into fresh Hanks'. Chemical exposures: Zebrafish embryos were exposed in 96-well plates. Between 6- and 8-hours post fertilization (hpf), healthy embryos (with chorions) were transferred, one embryo per well, into 96 well (0.5 mL) microtiter plates (Cell Culture-Treated, Flat-Bottom Microplate 96 well [Corning Costar, Kennebunk, ME; Cat 09-761-145]) filled with 200 uL of Hanks' solution. A random number generator was used to assign the order in which the rows of embryos were plated in 96 well plates each week. After plating, the embryos were dosed with 0.8 uL of the chemical dosing solution then immediately sealed with AlumaSeal II (Excel Scientific Inc, Victorville, CA) to prevent volatilization of the chemicals, and then placed in a leakproof secondary container. These containers were placed in an incubator maintained on a 14:10 h light: dark cycle at 26C for rearing. On 5 dpf, live larvae were gently moved out of the plate with test chemicals and into a new 96 well mesh plate (Millipore Corp., Bedford, MA) with just the Hanks' solution. Once within the mesh well plate, the animals were rinsed with 400 uL of fresh Hanks' three times, and then the plates were covered with a non-adhesive material (Microseal A, BioRad, Hercules, CA), plate lid added, and then plate sides wrapped in Parafilm (PM992, Bermis Company, Neenah, WI), and returned to the incubator. […]
`OCCCC(F)(F)C(F)(F)C(F)(F)C(F)(F)C(F)(F)C(F)(F)C(F)(F)C(F)(F)F`: the call was inactive.

`OCC(O)CC(F)(F)C(F)(F)C(F)(F)C(F)(F)F` (stereo not given): the compound was called inactive. Same read-out and setting: the value for `FC(F)(F)C(F)(F)C(F)(F)C(F)(F)C(F)(F)C(F)(F)C(F)(F)CCI` was “inactive”; that for `NC(=O)C(F)(F)C(F)(F)C(F)(F)F` was “inactive”. Same read-out and setting: the value for `OC(O)C(F)(F)C(F)(F)F` was “inactive”.

Take `C[Si](Cl)(Cl)CCC(F)(F)C(F)(F)C(F)(F)C(F)(F)C(F)(F)C(F)(F)F`: the outcome was inactive. As to `CO[Si](C)(CCC(F)(F)C(F)(F)C(F)(F)C(F)(F)C(F)(F)C(F)(F)F)OC`, the outcome was inactive. For the compound `OCC(F)(F)C(F)(F)C(F)(F)C(F)(F)C(F)(F)C(F)(F)C(F)(F)C(F)(F)CO`, the compound was called inactive. As for `O=C(Cl)C(F)(F)C(F)(F)C(F)(F)C(F)(F)C(F)(F)C(F)(F)C(F)(F)F`, the compound was classed as inactive. On the same count and under the same terms, for `OCC(F)(F)C(F)(F)C(F)(F)CO` the value was “inactive”; for `C=CC(=O)OCCC(F)(F)C(F)(F)C(F)(F)C(F)(F)F`, “inactive”. On the same count and under the same terms, the value for `NCC(F)(F)C(F)(F)C(F)(F)C(F)(F)C(F)(F)C(F)(F)C(F)(F)C(F)(F)F` was “inactive”; that for `O=C(O)C(F)(F)OC(F)(F)C(F)(F)OC(F)(F)C(F)(F)OC(F)(F)F` was “inactive”.

On to `OCC(O)CC(F)(F)C(F)(F)C(F)(F)C(F)(F)C(F)(F)C(F)(F)C(F)(F)C(F)(F)F` (stereo not given), for which the concentration at half-maximal activity (AC50) is 15.7 µM (active).

Consider `OCCCCC(F)(F)C(F)(F)C(F)(F)C(F)(F)F`, for which the concentration at half-maximal activity (AC50) was 39.4 µM (active). Turning to `O=C(F)C1(F)C(F)(F)C(F)(F)C(F)(F)C(F)(F)C1(F)F`, the result was inactive. Still for that read-out and setting: for `NC(=O)C(F)(F)C(F)(F)C(F)(F)C(F)(F)C(F)(F)C(F)(F)C(F)(F)F` the value was “inactive”; for `C=CC(=O)OCC(F)(F)C(F)(F)C(F)(F)C(F)(F)C(F)(F)C(F)(F)C(F)(F)C(F)F`, “inactive”. The same measure, in the same setting: the value for `O=C(O)CCC(F)(F)C(F)(F)C(F)(F)C(F)(F)C(F)(F)C(F)(F)C(F)(F)F` was “inactive”.

For `CNS(=O)(=O)C(F)(F)C(F)(F)C(F)(F)C(F)(F)C(F)(F)C(F)(F)C(F)(F)C(F)(F)F`, the half-maximal activity concentration (AC50) is 85.1 µM (active). As to `C=C(C)C(=O)OCC(F)(F)C(F)(F)C(F)(F)C(F)F`, the result was inactive. On to `O=S(=O)(O)CCC(F)(F)C(F)(F)C(F)(F)C(F)(F)C(F)(F)C(F)(F)C(F)(F)C(F)(F)F`, for which the outcome was inactive. Still for that read-out and setting: for `O=S(=O)(Cl)C(F)(F)C(F)(F)C(F)(F)C(F)(F)C(F)(F)C(F)(F)C(F)(F)C(F)(F)F` the value was “inactive”. Turning to `O=C(O)C(F)(F)C(F)(F)C(F)(F)OC(F)(F)F`, the call was inactive. Same read-out and setting: the value for `O=C(O)C(F)(F)C(F)(F)C(F)(F)C(=O)O` was “inactive”; that for `NC(O)(C(F)(F)F)C(F)(F)F` was “inactive”; that for `O=S(=O)(O)CCC(F)(F)C(F)(F)C(F)(F)C(F)(F)F` was “inactive”.

As for `NC(=O)C(F)(F)C(F)(F)C(F)(F)C(F)F`, the result was inactive. Same read-out and setting: the value for `COC(F)(C(F)F)C(F)(F)F` (stereo not given) was “inactive”. `CCN(CCO)S(=O)(=O)C(F)(F)C(F)(F)C(F)(F)C(F)(F)C(F)(F)C(F)(F)C(F)(F)C(F)(F)F`: the compound was classed as inactive. On to `FC(F)(F)C(F)(F)C(F)(F)CC1CO1` (stereo not given), for which the outcome was inactive. Same read-out and setting: the value for `NC(=O)C(F)(F)C(F)(F)C(F)(F)C(F)(F)C(N)=O` was “inactive”; that for `C=CC(=O)OCC(F)(F)C(F)(F)C(F)(F)COC(=O)C=C` was “inactive”. In the case of `O=C(Cl)C(F)(F)C(F)(F)C(F)(F)C(F)(F)C(F)(F)C(F)(F)F`, the outcome was inactive.

Consider `O=C(O)C(F)(F)C(F)(F)C(F)(F)C(F)(F)C(F)(F)C(F)(F)C(F)F`, for which the outcome was inactive. As for `O=C(O)CCC(F)(F)C(F)(F)C(F)(F)F`, the compound was called inactive. For the compound `O=C(O)C(F)(F)C(F)(F)C(F)(F)OC(F)(C(F)(F)F)C(F)(F)F`, the compound was called inactive.

`NS(=O)(=O)C(F)(F)C(F)(F)C(F)(F)C(F)(F)C(F)(F)C(F)(F)F`: the half-maximal activity concentration (AC50) was 2.66 µM (active). Regarding `O=S(=O)(OCC(F)(F)F)C(F)(F)C(F)(F)C(F)(F)C(F)(F)F`, the result was inactive. Still for that read-out and setting: for `CN(C(=O)C(F)(F)C(F)(F)C(F)(F)F)[Si](C)(C)C` the value was “inactive”.
